# Bioassay records: PubChem BioAssay, National Center for Advancing Translational Sciences (NCATS)
# Only some compounds are listed: those with a hit (about 22% of all), similar ones and a draw of the others.
# Pf growth 96h – Primary qHTS for delayed death inhibitors of the malarial parasite plastid, 96 hour incubation | P. falciparum luciferase reporter growth, 96 h | Potency, µM (titrated, usually from 28.7 µM), hits mostly inhibitors | 320,000 compounds, 6.9% hits | AID 504834, 2011
#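 P. falciparum expressing integrated firefly luciferase grown in erythrocytes (2% hematocrit, 0.05% parasitemia final) with compounds for 96 hours at 37 C, 5% CO2. Growth inhibition read as loss of luminescence after adding luciferase detection reagent.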
# Cycloheximide cs – Cycloheximide Counterscreen for Small Molecule Inhibitors of Shiga Toxin | cell reporter, cycloheximide protein synthesis inhibition counterscreen | max response, % | 300,000 compounds, 12% hits; in the data active means max response mostly above about 13%, no sharp cut-off; inactive means mostly below about 14%; further: read at 38.3 µM for the half of the compounds with a filed dose
# Shiga toxin inh – A qHTS for Small Molecule Inhibitors of Shiga Toxin; Vero cells, Shiga toxin protein synthesis inhibition reporter; inhibition, % at 38.7 µM; 290,000 compounds, 9.2% hits; in the data active means inhibition mostly above about 28%, no sharp cut-off; inactive means mostly below about 43%
# LmPK inh – qHTS Assay for Inhibitors of Leishmania Mexicana Pyruvate Kinase (LmPK); 290,000 compounds, 0.37% hits; AID 1721, 2009; Potency, µM (titrated, usually from 57.5 µM), actives largely listed as inhibitors; purified LmPK, Kinase-Glo ATP luminescence, 1 h
# Target sequence (Q27686 whole entry, looked up): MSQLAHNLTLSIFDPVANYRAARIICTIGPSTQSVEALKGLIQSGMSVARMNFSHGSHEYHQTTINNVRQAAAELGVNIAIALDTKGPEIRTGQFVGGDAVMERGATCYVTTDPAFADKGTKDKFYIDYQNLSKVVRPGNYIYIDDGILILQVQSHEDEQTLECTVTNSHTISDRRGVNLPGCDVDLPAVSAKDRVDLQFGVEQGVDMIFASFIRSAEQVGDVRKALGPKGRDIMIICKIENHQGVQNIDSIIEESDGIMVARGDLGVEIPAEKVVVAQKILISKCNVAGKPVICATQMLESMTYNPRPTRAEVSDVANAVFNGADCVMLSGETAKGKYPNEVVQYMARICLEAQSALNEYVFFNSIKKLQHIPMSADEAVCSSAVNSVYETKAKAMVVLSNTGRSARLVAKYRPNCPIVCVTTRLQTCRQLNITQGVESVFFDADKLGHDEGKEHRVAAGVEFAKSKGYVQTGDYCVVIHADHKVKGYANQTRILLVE
#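 Kinase-Glo luminescence read after 1 h RT reaction of 0.1 nM LmPK with 0.5 mM PEP and 0.1 mM ADP. Activity scaled between uninhibited and enzyme-free controls.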
# Pf growth 48h – Primary qHTS for delayed death inhibitors of the malarial parasite plastid, 48 hour incubation; P. falciparum luciferase growth in erythrocytes, 48 h; Potency, µM (top dose mostly 28.7 µM), hits mostly inhibitors; 310,000 compounds, 5.9% hits
#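 Luciferase-expressing parasites in RBCs, 2% Hct / 0.1% parasitemia final; RPMI 1640 + 0.5% Albumax; 37 C, 5% CO2, one generation; luminescence read-out, lower signal = inhibition.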
# A number is an active result; n = inactive; u = inconclusive; x = not tested or not shown; [ ] = another dose, or the depositor's remark. Unless noted, the call rests on the fitted dose curve; in most records, active means well fitted inhibition curve with a large enough effect; inconclusive means small, poorly fitted or top-dose-only effect, or another doubt; inactive means no such curve, though single readings can be large or run the other way.
SMILES,Pf growth 96h,Cycloheximide cs,Shiga toxin inh,LmPK inh,Pf growth 48h
CC(=O)Nc1ccc(N2C(C(C)=O)=NN(c3ccc(Cl)cc3)C2c2sccc2C)cc1 (centres undefined),u,n,n,n,9.28µM
COc1ccc(Cl)cc1NC(=S)NC(=O)c1ccco1,n,x,x,x,n
CC(OC(=O)c1cc(=O)[nH]c2ccccc12)C(=O)c1ccccc1 (centres undefined),n,n,n,n,n
CCOc1ccc(C(=O)Nc2ccc(S(=O)(=O)N3CCN(C)CC3)cc2)cc1,u,n,n,n,u
COCc1ccc(C(=O)N2CCCC(N3CCN(c4ccc(F)cc4)CC3)C2)o1 (centres undefined),n,n,n,n,u
O=C(Nc1ccccc1F)Nc1cc(S(=O)(=O)N2CCOCC2)ccc1N1CCCC1,n,n,n,n[11.5 µM],n
CC(C)c1ccc(NC2CCCN(C(=O)CSc3nncn3C)C2)cc1 (centres undefined),n,n,n,n,n
CC1(NC(=O)/C=C/c2nc3ccccc3s2)CCS(=O)(=O)C1 (centres undefined),u,x,x,x,n
OCCN1CCN(CCCN2c3ccccc3Sc3ccc(Cl)cc32)CC1,6.6µM,n,n,n,12µM
CC(=O)Oc1ccc2occ(C(=O)c3cccs3)c2c1,n,36.8,66.8,n,x
COc1cccc(CCNS(=O)(=O)CCNC(=O)c2cccc(OC)c2)c1,n,x,x,x,n
CC(C)(C)C(CO)NC(=O)c1ccc[nH]1 (centres undefined),n,x,x,x,n
CN1CCN(C(=O)Nc2ccc([N+](=O)[O-])cc2)CC1,n,n,n,n,n
CN(C)S(=O)(=O)N1CCC(Oc2cccc(C(=O)NC3CCCCC3)c2)CC1,n,n,n,n,n
CCOc1ccc(NC(=O)CN2CCN(C3c4ccccc4-c4ccccc43)CC2)cc1,n,n,n,n,13.1µM
O=C(Nc1ccc2c(c1)OCO2)C(=O)c1c[nH]c2ccccc12,n,28,72,n,n
CCCc1cc(=O)oc2c(C)c(OCC(=O)NCCCN3CCOCC3)ccc12,u,n,n,n,n
CCCOC(=O)c1ccccc1O,n,x,x,x,n
Cc1ccc(/C=C/C(=O)NC2CCCCCCC2)o1,n,41,74,n,n
COc1ccccc1C(=O)NC(=S)Nc1ccc(NC(=O)c2cccs2)cc1,n,n,n,n,u
CCCC(=O)Nc1ccc(Cc2ccc(NC(=O)CCC)c(C(=O)O)c2)cc1C(=O)O,n[1.15 µM],n,n,n,n
COCCNc1nc(N)c([N+](=O)[O-])c(NCc2ccccc2)n1,u,n,n,n,u
COc1ccc(C)cc1NC(=O)C(NCC1CCCO1)c1ccccc1 (centres undefined),u,n,n,n,n
Cc1cccc(C(=O)O/N=C(\N)c2ccccn2)c1,u,n,n,u,n
N=c1c(S(=O)(=O)c2ccc(Br)cc2)cc2c(=O)n3ccccc3nc2n1C1CCCCC1,3.7µM,n,n,n,8.3µM
SMILES,Pf growth 96h,Cycloheximide cs,Shiga toxin inh,LmPK inh,Pf growth 48h
Cc1ccccc1C(=O)N/N=C/c1ccsc1C,n,81,125,n,n
Cc1ccc(C(=O)c2cc3c(cc2N)OCCO3)cc1,n,n,n,n,n
CC(C)(O)C#Cc1ccc(CN2CCC(n3nccc3NC(=O)C3CC3)CC2)cc1,u,n,n,n,n
Cc1cc(C)c(NC(=O)CNC(=O)COC(=O)CN2C(=O)NC3(CCCC3)C2=O)c(C)c1,n,x,x,x,n
O=C(CCn1c(=O)oc2cc(Cl)ccc21)Nc1ccc(N2CCOCC2)cc1,n,n,n,n,n
CCOC(=O)Cc1csc(NC(=O)C(C)(C)CC)n1,u,31.1,51.0,n,x
COc1ccc(Nc2c(-c3ccco3)nc3ccc(C)cn23)cc1,u,31,n,n,u
